Data taken from PubChem BioAssay (NCATS).
Results filed as inconclusive are left out. Activity calls are given as the source filed them. The call rests on the fitted dose curve; in most records, active means well fitted cell-killing curve with a large enough effect; inconclusive means small, poorly fitted or top-dose-only effect, or effect the other way; inactive means no such curve, though single readings can be large or run the other way. Non-standard residues stand in square brackets, D forms with d. Residues, ends and D or L forms follow the SMILES beside them. *: point of attachment. Nva = CCC[C@H](N)C(=O)O; Cbz = O=C(OCc1ccccc1)*

Test: Quantitative High-Throughput drug screen in 47 multiple myeloma cell lines against the NCATS MIPE library collection: MM1R_ATCC cell viability assay (AID 1918981); further: nearly all actives have a fitted effect of over 35% in size
Conditions: MM1R multiple myeloma cells, CellTiter-Glo viability, 48 h; series mostly up to 45.8 µM
Description: PI: Beverly A. Mock Ph.D.
Laboratory of Cancer Biology and Genetics,
Center for Cancer Research, National Cancer Institute,
National Institute of Health, Bethesda, Maryland
Drug resistance and disease progression are common in multiple myeloma (MM) patients, underscoring the need for new therapeutic combinations. […] We hypothesized that effective combinations would reduce MYC expression and enhance p16 activity. […] These preclinical data identify potentially useful drug combinations for evaluation in drug-resistant MM and reveal potential mechanisms of combined drug sensitivity.
Described herein is the primary MIPE qHTS used to cherrypick compounds. Validated compounds were then further tested for potential synergistic activiy.
[1] Peat TJ, Gaikwad SM, Dubois W, Gyabaah-Kessie N, Zhang S, Gorjifard S, Phyo Z, Andres M, Hughitt VK, Simpson RM, Miller MA, Girvin AT, Taylor A, Williams D, D'Antonio N, Zhang Y, Rajagopalan A, Flietner E, Wilson K, Zhang X, Shinn P, Klumpp-Thomas C, McKnight C, Itkin Z, Chen L, Kazandijian D, Zhang J, Michalowski AM, Simmons JK, Keats J, Thomas CJ, Mock BA. Drug combinations identified by high-throughput screening promote cell cycle transition and upregulate Smad pathways in myeloma. Cancer Lett. 2023 Aug 1;568:216284. doi: 10.1016/j.canlet.2023.216284. Epub 2023 Jun 24. PMID: 37356470; PMCID: PMC10408729.
SEQUENCE No. (e.g., 1, 2, 3, etc.); […] (e.g., Cells, Incubation, Reagent, etc.); VALUE and DESCRIPTION.
1; Cells; 5 uL; white, solid bottom 1536-well Greiner assay plate.
2; Compounds; 23 nL; Kalypsis pin tool (Wako USA) equipped with a 1536-well pin head to transfer to the assay plates.
3; Incubation; 48 hours; 37C incubation.
4; Reagent;5uL; CellTiter Glo (Promega).
5; Detector; 425V; Luminescence; Viewlux PerkinElmer.
NOTES (numbers refer to Sequence numbers above)
1. The cell-based screening methods employed in this study were like those previously published. Briefly, the corresponding myeloma cell lines were screened in 1,536-well plates with 500 cells, 5-uL per well for inhibition of cell viability (assessed by measuring ATP levels with CellTiterGlo).
2. NCATS MIPE 4.0 library of approved and investigational drugs were added using the Kalypsis pin tool. Wells treated with DMSO only for 100% viability and media only for 0% viability were used as controls.
3. The assay plates were covered and incubated for 48 hours in a 37C, 5% CO2 incubator with controlled humidity.
4. After 48 hours, CellTilter-GloTM luminescent substrate mix (Promega) reagent was added to the assay plate and plates we incubated for 5 min at room temperature.
5. Signal was measured as median relative luminescence units on a ViewLux (PerkinElmer) multiplate reader.
[1] Heske CM, Davis MI, Baumgart JT, Wilson K, Gormally MV, Chen L, Zhang X, Ceribelli M, Duveau DY, Guha R, Ferrer M, Arnaldez FI, Ji J, Tran HL, Zhang Y, Mendoza A, Helman LJ, Thomas CJ. Matrix Screen Identifies Synergistic Combination of PARP Inhibitors and Nicotinamide Phosphoribosyltransferase (NAMPT) Inhibitors in Ewing Sarcoma. Clin Cancer Res. 2017 Dec 1;23(23):7301-7311. doi: 10.1158/1078-0432.CCR-17-1121. Epub 2017 Sep 12. PMID: 28899971; PMCID: PMC6636827.
Potency means the concentration at half of the fitted maximal effect.

| Structure (SMILES) | Potency |
| --- | --- |
| C=CC(=O)Nc1cccc(Nc2nc(NC3CCC(N(C)C)CC3)nc3c2ncn3C(C)C)c1 (stereo not given) | 187 nM (active) |
| CC(C)[C@H](CO)Nc1nc(Nc2cccc(Cl)c2)c2ncn(C(C)C)c2n1 | 18700 nM (active) |
| C=C[C@@H]1CN2CCC1C[C@H]2[C@H](O)c1ccnc2ccc(OC)cc12 (stereo not given in full) | inactive |
| C=CCNC1=C2C[C@@H](C)C[C@H](OC)[C@@H](O)[C@@H](C)C=C(C)[C@H](OC(N)=O)[C@@H](OC)C=CC=C(C)C(=O)NC(=CC1=O)C2=O | 1320 nM (active) |
| C[C@@H](NCc1cc2ccccc2[nH]1)c1cccc2ccccc12 | inactive |
| O=C1NC(O)CCN1[C@@H]1O[C@H](CO)[C@H](O)[C@H]1O (stereo not given in full) | inactive |
| O=C(Nc1cc2cc[nH]c2cn1)c1ccccc1 | 7430 nM (active) |
| CCC[C@@H](C=O)NC(=O)[C@H](CC(C)C)NC(=O)[C@H](CC(C)C)NC(=O)OCc1ccccc1 (Cbz-Leu-Leu-[Nva]-aldehyde) | 743 nM (active) |
| CCCc1nc(C(C)(C)O)c(C(=O)O)n1Cc1ccc(-c2ccccc2-c2nn[nH]n2)cc1 | inactive |
| Cn1cc(C2=C(c3c4n(c5ccccc35)CCC(CN)C4)C(=O)NC2=O)c2ccccc21 (stereo not given) | 11800 nM (active) |
| CC(=O)C1=C(O)C=C2Oc3c(C(C)=O)c(O)c(C)c(O)c3C2(C)C1=O (stereo not given) | inactive |
| Oc1ccc(-c2ccc(-c3cc(Nc4cccc(CNC5CC5)c4)n[nH]3)cc2)c(O)c1 | 2350 nM (active) |
| CCN(CC)Cc1ccc2cc(COC(=O)Nc3ccc(C(=O)NO)cc3)ccc2c1 | 332 nM (active) |
| C[C@]12CCC(=O)C=C1[C@@H]1CC1[C@H]1[C@H]3[C@@H]4C[C@H]4[C@@]4(CCC(=O)O4)[C@@]3(C)CC[C@H]12 (stereo not given in full) | inactive |
| Nc1nc(=O)n([C@H]2CSC(CO)O2)cc1F (stereo not given in full) | inactive |
| C[C@H](NC(=O)Cc1cc(F)cc(F)c1)C(=O)N[C@H](C(=O)OC(C)(C)C)c1ccccc1 | inactive |
| CCN(C(=O)c1c(O)c2c(Cl)cccc2n(C)c1=O)c1ccccc1 | inactive |
| C=CC(=O)Nc1cc(NC(=O)c2ccc(C)c(NC(=O)c3ccno3)c2)cc(C(F)(F)F)c1 | 20900 nM (active) |
| O=C(O)CCCCCC(=O)NN=C1CCCC1 | inactive |
| C=C1C(=CC=C2CCC[C@]3(C)[C@@H]([C@H](C)CCCC(C)(C)O)CC[C@@H]23)C[C@@H](O)C[C@@H]1O | 18700 nM (active) |

| Structure (SMILES) | Potency |
| --- | --- |
| CC(C)C[C@H](NC(=O)[C@@H](NC(=O)c1cccc(-c2ccccc2)n1)[C@@H](C)O)B(O)O | 13.2 nM (active) |
| Cc1cnc(Nc2ccc(CN3CCOCC3)cc2)nc1Nc1cccc(S(=O)(=O)NC(C)(C)C)c1 | 4690 nM (active) |
| C[C@@H]1[C@H](C)CC[C@]2(C(=O)O)CC[C@]3(C)C(=CC[C@@H]4[C@@]5(C)C[C@@H](O)[C@H](O)[C@@](C)(CO)[C@H]5CC[C@]43C)[C@@H]12 | inactive |
| COc1ccnc2[nH]cc(C(=O)C(=O)N3CCN(C(=O)c4ccccc4)C[C@@H]3C)c12 | inactive |
| CCS(=O)(=O)Nc1ccc2[nH]c(O)c(C(=Nc3ccc(CN4CCCCC4)cc3)c3ccccc3)c2c1 | 526 nM (active) |
| CCOC(=O)[C@@H](N)Cc1ccc(-c2cc(O[C@H](c3ccc(Cl)cc3-n3ccc(C)n3)C(F)(F)F)nc(N)n2)cc1 | 14800 nM (active) |
| C=CC(=O)N1CCc2ccc(-n3c(=O)ccc4cnc5ccc(-c6cnn(C)c6)cc5c43)cc21 | 2350 nM (active) |
| CCOC(=O)N1CCN([N+]([O-])=NOc2ccc([N+](=O)[O-])cc2C#N)CC1 | 1320 nM (active) |
| CC(=O)O[C@H]1C[C@@H]2CC[C@H]3[C@H]4C[C@H]([N+]5(C)CCCCC5)[C@@H](OC(C)=O)[C@@]4(C)CC[C@@H]3[C@@]2(C)C[C@H]1[N+]1(C)CCCCC1 | inactive |
| Cc1onc(-c2ccccc2)c1C(=O)N[C@@H]1C(=O)N2[C@@H](C(=O)O)C(C)(C)S[C@@H]12 | inactive |
| CC(=O)N1CCN(c2ccc(OCc3nn(C)c(C)c3-c3cccc4c(CCCOc5cccc6ccccc56)c(C(=O)O)n(Cc5cccnc5)c34)cc2)CC1 | 1050 nM (active) |
| COc1cc(OC)c(NC(=O)Nc2cc(C)on2)cc1Cl | inactive |
| COc1cccc2c1C(=O)c1c(O)c3c(c(O)c1C2=O)C[C@@](O)(C(=O)CO)C[C@H]3O[C@H]1C[C@H](N)[C@H](O)[C@H](C)O1 | 20.9 nM (active) |
| C#CCC(Cc1cnc2nc(N)nc(N)c2n1)c1ccc(C(=O)N[C@@H](CCC(=O)O)C(=O)O)cc1 (stereo not given in full) | 11.8 nM (active) |
| CCOc1cc2ncc(C#N)c(Nc3ccc(OCc4ccccn4)c(Cl)c3)c2cc1NC(=O)C=CCN(C)C | 11800 nM (active) |
| NC(=O)c1cccc(-c2cccc(OC(=O)NC3CCCCC3)c2)c1 | inactive |
| C=C1C(=O)O[C@H]2[C@@H]1CCC(C)=CCC[C@@]1(C)O[C@@H]21 | 3720 nM (active) |
| CCN(CC)CCCCNc1ncc2c(n1)N(C)C(=O)N(c1c(Cl)c(OC)cc(OC)c1Cl)C2 | 16600 nM (active) |
| CNC(=O)c1ccc(Nc2cc(Nc3ccccc3S(=O)(=O)C(C)C)c3cc[nH]c3n2)nc1 | 6620 nM (active) |
| Oc1cc2c(cc1O)C1c3ccc(O)c(O)c3OCC1(O)C2 (stereo not given) | inactive |
